In all, about 31,000 sequences went through this assay and about 1,400 (4.5%) were called active. The entries come from a sample that favours actives as a whole. Values without a mark were called inactive.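 The calls were made as follows: active = median seed-adjusted z-score above 1 or below -1; inactive = the rest.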
Assay: Novel Modifiers of Survival Motor Neuron (SMN) Protein: Gene Identification via Genome-wide siRNA Screen;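 also: luminescence tracks full-length SMN protein made from the SMN2 reporter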
Settings: HEK293T SMN2-luciferase reporter, siRNA knockdown, 72 h; actives lie on both sides
In short: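 siRNA screen, 10418 genes ×3 siRNAs; 1 pmol/well, lipid reverse transfection into HEK293T SMN2-luc reporter line. 72 h, 37 °C, 5% CO2; ONE-Glo readout. Data: neg-ctrl normalized, log10, MAD; hit = MAD >1.0 or < -1.0.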

| Sequence | median seed-adjusted z-score |
| --- | --- |
| CUCUUUGACGUGUCUCAUATT against AMT | -0.506 |
| CCCUAUGAGUGUCAACAAUTT against ZNF799 | -1.02 (active) |
| CACGAAAUCAUGCAAAUCATT against RPL17 | -0.13 |
| CACCUUUUCUGGAUAGAGATT against DSC1 | -0.151 |
| GAAUGUCCCUUUAACUGCATT against NFXL1 | 0.118 |
| GGUGGUAUCUGUUUCCGUATT against PCAF | -0.00665 |
| CAAGCCCUCUGAAACAGUUTT against ADRA1A | -1.06 (active) |
| GGUGUAAUAAUGUCCUUUATT against SNRPF | -2.66 (active) |
| CACCCUGCAGGUUCCCAUATT against HSD17B14 | 0.386 |
| GCAAGAUAACAAUUGAUAUTT against ANKRD30A | 0.259 |
| GAUGAGUAUGCAAAAUUUATT against ATR | -0.217 |
| GUGCGAUUCUGGAUGACAATT against EVI1 | 0 |
| GAUCCAUACUUGGAUGAUATT against PAIP1 | -0.0178 |
| GUCACUAGCUUAUCUUGAATT against VEGFA | 0.495 |
| CAGAUGAAGUGAUCGGUGATT against CIITA | -0.109 |
| CAUCAACUAUAUCACAGUATT against ATP13A5 | 0.241 |
| GAAUUGUACCUACUUCUGUTT against PTPLA | 0.291 |
| CCAUUAAGAAUGCUAAUAUTT against ABCB10 | -0.1 |
| CCUCAAGGAUUGGGACUAUTT against SLC22A17 | -0.149 |
| GGAUAGAAUAUGUAACGGUTT against SUPT6H | -2.54 (active) |
| GAAUGGAUUCUGACCUUAUTT against MTO1 | -0.0252 |
| GAAACCAUCCAAUCCAAGATT against TXNDC2 | -1.29 (active) |
| AGAUAGAAGGGACACCAUUTT against NDUFB3 | -0.00982 |

| Sequence | median seed-adjusted z-score |
| --- | --- |
| GGACAUACACUGAGAGUCATT against PDLIM2 | 0.267 |
| GGUGGUCUCUUUAUAAUGATT against PHAX | -0.0716 |
| GGCGAACAGUUCUACAUGUTT against IFT57 | -1.1 (active) |
| AGCUUGAAAUCUCAUGGAATT against SPINK5L2 | 0.482 |
| GCUUAUGCGUAGAUCCUUUTT against SMYD4 | 0.272 |
| GGCUUGAGAGCUUACAUCATT against PPP2R5C | 1.14 (active) |
| GCUAGAACGGGAACGAAGATT against NEK10 | -0.0464 |
| GGGUGUAAAAUGCACGUUUTT against CLDN16 | -0.868 |
| ACAUGGUUAUUCCCAGUGATT against AKR1CL2 | -0.949 |
| GAAUCAUAAUCGCUCCUUUTT against SPRR1A | -0.0536 |
| GGACUACAGUAUACAUUGUTT against PCDH24 | 0.345 |
| UGACCCAGAUUAUCGCCGATT against POLR2I | -3.27 (active) |
| GCUCUUGGAUUAAAAGGUATT against STAR | 0.478 |
| GAUACGUUCUGCAAUGUUATT against EPYC | 0.00264 |
| CCAUGUGAGUGUAAGCAGUTT against ZNF490 | 0.00954 |
| GGCUUCUUCUAUUCAAUUUTT against BCL6B | 0 |
| CGCUCACAGUCAUACACGUTT against SLC39A7 | 0.0554 |
| GGACUUACCUUCAACCAAUTT against RSF1 | 0 |
| CCCUAGGCCUUUUACGAAATT against RAG1 | -1.35 (active) |
| GGAAGAAUUCAAUACGGCATT against FOXJ2 | -0.627 |
| GGUGUGCGGUUCAUCUUCATT against ILVBL | 0.343 |
| GGUCCGCUACUACCACCAATT against FUT4 | -0.24 |
| GCUUUCUACAAGUAUAAGATT against ERO1LB | 0.565 |

| Sequence | median seed-adjusted z-score |
| --- | --- |
| CAUCUCGACUUAUUGGAAATT against WEE1 | -4.05 (active) |
| GGUCUAACUCAAUAAUGGATT against REV3L | 0.062 |
| GGAUGUCUCAUUACACCAUTT against TGFBR3 | 0.285 |
| CGGUAAUAGCAAUUCAGCATT against HEATR6 | 0 |
| GCAAAAUGAUCAUUAAUGATT against EIF3C | 0.56 |
| GCGCUUUGGAGAUCCGAGATT against KLC3 | -0.156 |
| GGACCUAUGAGCAACGAAATT against ATP1A4 | 0.116 |
| GGGUUGAAGGUGAUCAUCATT against IMMP2L | 0.919 |
| CAGACAUGAAGUAUAAGAATT against TCEA2 | 0.552 |
| GGAUAAUACAGUUCGAUUATT against TAF5 | -0.192 |
| GCAGGAUGAUCUCAAGUAUTT against MOBKL2B | -0.613 |
| CCUUUGAGAUGGAAGCCUATT against ACY3 | 0.568 |
| GGACAUCGAAAAGUUAGUATT against MX2 | -0.0346 |
| CAGGCUUUGUUAGACGUAATT against ZNF157 | 0.137 |
| GCAGGUAGCUCAUAUGUUUTT against WDR31 | 0.796 |
| GUCUAGAUGAUCACAAGUATT against PSMD1 | -1.61 (active) |
| CGAUCGACUCGGUGACUUUTT against COL7A1 | 1.08 (active) |
| GGUUGUUGUAUACUUGCAATT against LIPJ | 0.295 |
| CGGCUUGAAUUUGAUCUAUTT against AASDHPPT | 0.64 |
| GGCAUUCGCUUGAACAGCATT against DRG1 | 0.336 |
| GCUGACUACUUGAAGUUCATT against DYRK1A | -1.3 (active) |
| GGAAAGUUAUCAGGAUGCATT against SAG | 0 |
| GCUUUGCUCUGUACCCUGATT against CTSK | 0.0972 |
